Measured values from PubChem BioAssay AID743047 (Broad Institute, 2013).
Measured potencies and affinities stand elsewhere. Unmarked numbers belong to inactive results. Activity calls are given as the source filed them. No rule for the calls is given here.

Experiment: PAX5 activity inhibitors, dose response, selectivity assay for PAX8 inhibitor project, cell-based, plate reader, dry powder samples (AID 743047)

Compound | outcome | activity change, negative = inhibition
Cc1cc(NC(=O)CCCS(=O)(=O)c2nc(-c3cccs3)cc(C(F)(F)F)n2)no1 | inactive | –
C[C@@H]1CN([C@H](C)CO)C(=O)CCCn2cc(nn2)CO[C@H]1CN(C)C(=O)Nc1ccc(-c2cccs2)cc1 | inactive | –
O=C(CCCN1C(=O)/C(=C\c2cccc(Br)c2)SC1=S)Nc1ccccn1 | inactive | –
COc1ccc(OC)c2sc(N(CCCN(C)C)C(=O)CCS(=O)(=O)c3ccccc3)nc12 | inactive | –
O=C(CCCN1C(=O)/C(=C\c2cccc(Br)c2)SC1=S)Nc1cccnc1 | inactive | –
O=C(CCS(=O)(=O)c1ccccc1)Nc1nc2ccc(F)cc2s1 | inactive | –
COc1cc(/C=C2\SC(=S)N(CCC(=O)N3CCCCC3)C2=O)cc(OC)c1OC | inactive | –
COc1ccc(S(=O)(=O)Nc2ccc3c(c2)CC(=O)N([C@@H](C)CO)C[C@@H](C)[C@@H](CN(C)Cc2ccc(-c4ccccc4)cc2)O3)cc1 | inactive | –
COCC(=O)N1[C@H](CO)[C@H](c2ccc(-c3cccnc3)cc2)[C@@H]1C#N | inactive | –
Cc1ccc(-c2csc(NC3OC(=O)c4ccccc43)n2)cc1 (stereo unspecified) | inactive | –
C[C@H]1CN([C@@H](C)CO)C(=O)CCCn2nncc2CO[C@@H]1CN(C)C(=O)Nc1ccc(-c2cccs2)cc1 | inactive | –
COc1ccc(-c2cc(C(F)(F)F)nc(S(=O)(=O)CCCC(=O)Nc3cc(C)on3)n2)cc1OC | inactive | –
Cc1ccc2cccc(NS(=O)(=O)c3ccccc3)c2n1 | inactive | –
COc1cccc2sc(N(CCCN(C)C)C(=O)CCS(=O)(=O)c3ccccc3)nc12 | inactive | –
O=C1/C(=C/c2ccccc2F)SC(=S)N1CC(=O)N1CCCCC1c1cccnc1 (stereo unspecified) | inactive | –
CN(C)CCCN(C(=O)CCOc1ccccc1)c1nc2c(F)cccc2s1 | inactive | –
CN(C[C@H]1N[C@@H](CO)[C@@H]1c1ccc(C2=CCCC2)cc1)C(=O)c1ccc(F)cc1 | – | 225% [at 8 µM]
O=C(c1cc(-c2cccs2)on1)N1CCN(C(c2ccccc2)c2ccccc2)CC1 | inactive | –
N#C[C@H]1[C@@H](c2ccc(C#Cc3cccc(F)c3)cc2)[C@@H](CO)N1C(=O)C1CCCC1 | inactive | –
CN(C[C@H]1N[C@@H](CO)[C@@H]1c1ccc(C2=CCCC2)cc1)C(=O)c1cccc(F)c1 | – | 243% [at 8 µM]
C[C@H](CO)N1C[C@H](C)[C@@H](CN(C)Cc2ccc(-c3ccccc3)cc2)Oc2ccc(NC(=O)C3CC3)cc2CC1=O | inactive | –
C[C@H](CO)N1C[C@H](C)[C@H](CN(C)C(=O)Nc2ccc(-c3cccs3)cc2)OCc2cnnn2CCCC1=O | inactive | –
CC(C)(C)c1nnc(NC(=O)CCS(=O)(=O)c2ccccc2)s1 | inactive | –
N#C[C@H]1N[C@H](CO)[C@@H]1c1ccc(C#Cc2ccccc2F)cc1 | inactive | –
CC(=O)Nc1ccc(NC(=O)c2nc(S(=O)(=O)Cc3ccccc3)ncc2Cl)cc1 | inactive | –
CC1(C)CC(=O)c2sc(NC(=O)CCS(=O)(=O)c3ccccc3)nc2C1 | inactive | –
